# Assay results from PubChem BioAssay AID624441 (Broad Institute, 2012).
# Values without a mark were called inactive.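 The calls were made as follows: active = activation curve reaches 40% at a concentration no higher than the top valid dose tested; inactive = signal falling instead of rising, plus the rest.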
# Assay: reactive oxygen species induction in U2OS, dose response, U2OS cells, fluorescence, dry powder (AID 624441)
# Settings: U2OS ROS induction, H2DCF-DA fluorescence, hits give high values; at 19.5 µM unless noted
row,SMILES,max activation
1,Cc1ccccc1CSc1nsc(N)n1,36.4% [at 5 µM]
2,Nc1nc(SCc2ccc(Cl)cc2Cl)ns1,43.7%
3,O=C(Nc1ccccc1)Nc1nc(SCc2ccccc2)ns1,-12% [at 10 µM]
4,Cc1ccccc1CSc1n[nH]c(N)n1,26% [at 0.0195 µM]
5,O=C(Nc1nc(SCc2ccccc2)ns1)C1CCC1,11.4%
6,Nc1nc(SCc2ccccc2Cl)ns1,15.6% [at 0.0001 µM]
7,Cc1cccc(CSc2nsc(N)n2)c1,19.3% [at 1.2 µM]
8,Cc1ccccc1CSc1nnc(N)s1,9.38%
9,Nc1nc(SCc2ccc(F)cc2)ns1,27%
10,Nc1nc(S(=O)(=O)Cc2ccccc2)ns1,20.7% [at 0.0195 µM]
11,O=C(Nc1nc(SCc2ccccc2)ns1)C1CC=CCC1 (configuration not stated),33.9% [at 38 µM]
12,Nc1nc(SCc2ccccc2)ns1,18.5% [at 0.3 µM]
